Inconclusive results are not listed. Entries that show only a call come without a potency. Unmarked numbers belong to inactive results. Active and inactive are the calls of the source. Calls follow the shape of the full dose curve.
assay: p53 small molecule agonists, cell-based qHTS assay: qHTS cell viability counter screen (AID 1963581); settings: p53RE-bla HCT-116 viability, ATP luminescence, 16 h; series mostly up to 66 µM; also: nearly all actives have a fitted effect of over 45% in size
Excerpt: National Center for Advancing Translational Sciences [NCATS]
Division of Preclinical Innovation [DPI]
U.S. Environmental Protection Agency [EPA]
National Institutes of Environmental Health Sciences [NIEHS]
National Toxicology Program [NTP]
U.S. Food and Drug Administration [FDA]
p53, a tumor suppressor protein, is activated following cellular insult, including DNA damage and other cellular stresses. The activation of p53 regulates cell fate by inducing DNA repair, cell cycle arrest, apoptosis, or cellular senescence. The activation of p53, therefore, is a good indicator of DNA damage and other cellular stresses. The CellSensor p53RE-bla HCT-116 cell line (Invitrogen) contains a stably integrated beta-lactamase reporter gene under control of the p53 response elements. The activation of the reporter gene under culture conditions can be detected by fluorescence intensity. This cell line was used to screen the Tox21 compound library in a 1536-well plate format and to identify agonists that activate the p53 signaling pathway. The cytotoxicity of the Tox21 compound library against the p53 RE-bla HCT-116 cell line was tested in parallel by measuring the intra cellular ATP content in the same wells.
Tox21 Assay Protocol Summary:
The p53RE-bla cells were dispensed at 4,000 cells/5 ul/well in 1536-well black wall/clear bottom plates using a Multidrop dispenser. After the assay plates were incubated at a 37 C/5% CO2 incubator for 5 hours, 23 nL of compounds dissolved in DMSO, positive controls or DMSO only was transferred to the assay plate by a pin tool. The plates were incubated at 37 C for 16 hours. After 1 uL of LiveBLAzerTM B/G FRET substrate was added using a Flying Reagent Dispenser, the plates were incubated at room temperature for 2 hours, and fluorescence intensity was measured by an Envision plate reader. For cell viability readout that measures cytotoxicity, 4 ul/well of CellTiter-Glo reagent was added into the assay plates using a Flying Reagent Dispenser. After 30 min incubation at room temperature, the luminescence intensity in the plates was measured using a ViewLux plate reader.
Potency is read from the fitted curve at half-maximal effect.

| Structure (SMILES) | Potency | activity change, negative = cytotoxicity |
| --- | --- | --- |
| CCCCC(=O)O[C@]1(C(=O)CO)[C@H](C)C[C@H]2[C@@H]3CCC4=CC(=O)C=C[C@]4(C)[C@@]3(F)[C@@H](O)C[C@@]21C | inactive |  |
| CCCCCCCCCC[N+](C)(C)[O-] | inactive |  |
| CCCCCCCCCC(=O)OCC | inactive |  |
| Cc1cn([C@@H]2O[C@H](CO)[C@@H](O)[C@@H]2F)c(=O)[nH]c1=O | inactive |  |
| C=CCOC(=O)/C=C\C(=O)OCC=C | inactive |  |
| OCCN(CCO)c1ccccc1 | inactive |  |
| O=S1OCCO1 | inactive |  |
| O=C(CCOCCOCCOCCOCCC(=O)Nc1c(I)cc(I)c(C(=O)O)c1I)Nc1c(I)cc(I)c(C(=O)O)c1I | inactive |  |
| Cc1ncc([N+](=O)[O-])n1CC(C)O (stereo not given) | inactive |  |
| CCOC(=O)OC(C)OC1=C(C(=O)Nc2ccccn2)N(C)S(=O)(=O)c2ccccc21 (stereo not given) | inactive |  |
| CC(C)(O)c1coc(S(=O)(=O)NC(=O)Nc2c3c(cc4c2CCC4)CCC3)c1 | inactive |  |
| C[C@H](CCC(=O)NCC(=O)O)[C@H]1CC[C@H]2[C@@H]3[C@H](O)C[C@@H]4C[C@H](O)CC[C@]4(C)[C@H]3C[C@H](O)[C@]12C | inactive |  |
| OCc1ccccn1 | inactive |  |
| Cc1ccccc1CCO | inactive |  |
| O=C(CN1CCN(Cc2ccc3c(c2)OCO3)CC1)N1c2ccccc2Sc2ccccc21 | inactive |  |
| CCNC(=O)C(C)OC(=O)Nc1ccccc1 (stereo not given) | inactive |  |
| CCCCCCCCCCOCC(O)CN (stereo not given) | inactive |  |
| O=C(CCCl)NCc1ccccc1 | inactive |  |
| CC(=O)c1ccc2ccc3ccccc3c2c1 | inactive |  |
| CN(C)C(=O)CNC(=O)Cc1ccccc1 | inactive |  |

| Structure (SMILES) | Potency | activity change, negative = cytotoxicity |
| --- | --- | --- |
| COc1ccc(N)c([N+](=O)[O-])c1 | inactive |  |
| C[C@@H]1CC[C@@]2(OC1)O[C@H]1C[C@H]3[C@@H]4CC[C@H]5C[C@@H](O)CC[C@]5(C)[C@H]4CC(=O)[C@]3(C)[C@H]1[C@@H]2C |  | -10.7% [at 5.99 µM] |
| CC(C)c1ccc(C#N)cc1 | inactive |  |
| C[C@H](N)[C@H](O)c1cccc(O)c1 | inactive |  |
| CC1(N)CCC(C(C)(C)N)CC1 (stereo not given) | inactive |  |
| CC1(C)S[C@@H]2[C@H](NC(=O)C(C(=O)O)c3ccccc3)C(=O)N2[C@H]1C(=O)O (stereo not given in full) | inactive |  |
| Cc1cccc(Nc2ccncc2S(=O)(=O)NC(=O)NC(C)C)c1 | inactive |  |
| CC(C(=O)O)c1ccc(C(=O)c2ccccc2)s1 (stereo not given) | inactive |  |
| Nc1ccccc1S(=O)(=O)c1ccccc1 | inactive |  |
| CC(C)C(=O)Nc1cccc(C(F)(F)F)c1 | inactive |  |
| Cc1ccc(Cl)cc1Cl | inactive |  |
| CCCCCCCCCCc1ccccc1 | inactive |  |
| Cc1c(C2(c3cc(Br)c(O)c(Br)c3C)OS(=O)(=O)c3ccccc32)cc(Br)c(O)c1Br | 22.3 µM (active) |  |
| O=C(O)CCC(=O)OC[C@@H](NC(=O)C(Cl)Cl)[C@H](O)c1ccc([N+](=O)[O-])cc1 | inactive |  |
| Cc1ccc2sc3cccc(C)c3c2c1 | inactive |  |
| CN(C[C@@H](CC[N+]12CCC(C3CCCCC3)(CC1)CC2)c1ccc(Cl)c(Cl)c1)C(=O)c1cc(C(F)(F)F)cc(C(F)(F)F)c1 | inactive |  |
| CCN(CC)CCOC(=O)C(c1ccccc1)c1ccccc1 | inactive |  |
| CC1=C(CC=O)C(C)(C)CCC1 | inactive |  |
| CCCCCC[C@@H](O)C/C=C\CCCCCCCC(=O)OCC(O)CO (stereo not given in full) | inactive |  |
| CN1CCN(c2cc3c(cc2F)c(=O)c(C(=O)O)cn3-c2ccc(F)cc2)CC1 | inactive |  |
